Unmarked numbers belong to inactive results. Results filed as inconclusive are left out. Activity calls are given as the source filed them. Unless noted, calls come from the whole dose curve; as a rule, active = well fitted curve in the direction sought with a large enough effect; inconclusive = small, poorly fitted or top-dose-only effect, or another doubt; inactive = no such curve, though single readings can be large; an effect the other way counts as inactive or inconclusive.
Legend:
[1] = biological target: Glucocorticoid receptor (Homo sapiens) (UniProt P04150); test: GR-EFC Redistribution (AID 451; calls by dose curve; note: potency is the fitted concentration of half-maximal effect); settings: CHO-K1 GR-EFC translocation, beta-gal luminescence, 2 h
Sequence of Glucocorticoid receptor (Homo sapiens) (P04150 whole entry, looked up, the tested form may be a part): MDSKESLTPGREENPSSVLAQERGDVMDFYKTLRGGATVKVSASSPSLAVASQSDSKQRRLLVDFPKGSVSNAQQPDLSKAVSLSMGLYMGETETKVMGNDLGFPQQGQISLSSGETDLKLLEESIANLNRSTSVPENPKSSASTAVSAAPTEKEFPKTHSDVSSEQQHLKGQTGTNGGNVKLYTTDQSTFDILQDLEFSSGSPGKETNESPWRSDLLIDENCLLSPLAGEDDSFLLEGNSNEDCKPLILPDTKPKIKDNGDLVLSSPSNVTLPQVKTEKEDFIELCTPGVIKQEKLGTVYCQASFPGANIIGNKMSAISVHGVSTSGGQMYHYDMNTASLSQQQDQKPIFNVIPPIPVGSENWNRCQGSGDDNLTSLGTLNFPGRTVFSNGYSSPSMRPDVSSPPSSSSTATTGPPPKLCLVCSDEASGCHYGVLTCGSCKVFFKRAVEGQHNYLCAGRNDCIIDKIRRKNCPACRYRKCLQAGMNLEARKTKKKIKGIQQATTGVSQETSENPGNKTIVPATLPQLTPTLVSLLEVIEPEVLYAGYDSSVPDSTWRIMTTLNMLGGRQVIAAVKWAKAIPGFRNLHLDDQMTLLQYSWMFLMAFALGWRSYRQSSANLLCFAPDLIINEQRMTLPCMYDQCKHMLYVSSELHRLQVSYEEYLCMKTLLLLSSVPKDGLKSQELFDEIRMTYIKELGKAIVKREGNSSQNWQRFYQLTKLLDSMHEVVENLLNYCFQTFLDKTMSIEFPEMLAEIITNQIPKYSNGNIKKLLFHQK
Outline: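 CHO-K1 cells stably expressing nuclear-localized β-gal enzyme acceptor and GR fused C-terminally to the enzyme donor fragment; ligand-driven nuclear translocation restores β-gal by complementation. Compounds titrated up to 46 uM final, 2 h at 37 °C; luminescence read.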

[2] = biological target: Mitogen-activated protein kinase 10 (Mus musculus) (UniProt Q61831); test: JNK3 AlphaScreen Assay (AID 530; active = well fitted curve in either direction with a large enough effect, not every such curve was filed as active;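 note: kinase came from lysate of stimulated human HepG2 cells; signal reports phosphorylation of biotinylated GST-cJun 1-79 at Ser73 with 10 µM ATP; % is set by controls: 0 for no effect and ±100 for the full control effect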); settings: JNK3 lysate, c-Jun phosphorylation; series mostly up to 57.1 µM
Outline: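 Inhibitors reduce antibody binding to phosphorylated biotin-cJun, lowering AlphaScreen luminescence. Lysates from HepG2 cells pre-activated by IL-1beta plus TNF-alpha supplied JNK3; compounds were titrated.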

[3] = biological target: 3',5'-cyclic-AMP phosphodiesterase 4B (Homo sapiens) (UniProt Q07343); test: qHTS Assay for Inhibitors of PDE-IV (AID 607; active = well fitted activation curve with a large enough effect in the main read-out, with a control signal flat, not every such curve was filed as active; note: % of control where 0% means no effect); settings: HEK293 ACTOne CNG channel cells, membrane potential fluorescence; series mostly up to 22.9 µM
Sequence of 3',5'-cyclic-AMP phosphodiesterase 4B (Homo sapiens) (Q07343 whole entry, looked up): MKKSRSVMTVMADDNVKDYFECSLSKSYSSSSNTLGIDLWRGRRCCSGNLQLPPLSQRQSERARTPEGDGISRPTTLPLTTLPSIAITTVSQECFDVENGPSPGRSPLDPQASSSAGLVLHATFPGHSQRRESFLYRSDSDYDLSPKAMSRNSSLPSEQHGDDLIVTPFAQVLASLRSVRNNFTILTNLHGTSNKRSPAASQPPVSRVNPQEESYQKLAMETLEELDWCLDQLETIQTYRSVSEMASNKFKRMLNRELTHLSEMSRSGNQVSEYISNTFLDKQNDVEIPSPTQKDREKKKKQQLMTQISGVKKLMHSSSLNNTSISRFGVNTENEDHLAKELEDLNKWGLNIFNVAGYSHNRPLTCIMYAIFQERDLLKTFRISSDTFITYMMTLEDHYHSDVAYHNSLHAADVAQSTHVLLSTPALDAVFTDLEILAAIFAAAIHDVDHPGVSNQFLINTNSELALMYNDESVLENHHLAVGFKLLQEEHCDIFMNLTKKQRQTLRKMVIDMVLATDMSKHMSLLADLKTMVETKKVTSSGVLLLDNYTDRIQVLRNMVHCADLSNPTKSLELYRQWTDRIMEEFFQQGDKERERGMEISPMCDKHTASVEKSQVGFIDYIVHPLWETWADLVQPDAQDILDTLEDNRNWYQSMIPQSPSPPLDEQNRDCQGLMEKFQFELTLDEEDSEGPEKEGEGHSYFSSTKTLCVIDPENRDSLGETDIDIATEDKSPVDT
Outline: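 HEK293 ACTOne cells with CNG channel (1000/well), endogenous PDE4; membrane potential dye, compounds up to 22.9 uM final. Fluorescence Ex 535/Em 590; RO 20-1724 (100 uM final) as reference.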

[4] = biological target: Cytochrome P450 2C19 (Homo sapiens) (UniProt P33261); test: qHTS Assay for Inhibitors and Substrates of Cytochrome P450 2C19 (AID 899); settings: recombinant CYP2C19, luciferin-H EGE luminescence; series mostly up to 57.1 µM; note: potency is the fitted concentration of half-maximal effect; nearly all actives have a fitted effect of over 60% in size
Sequence of Cytochrome P450 2C19 (Homo sapiens) (P33261 whole entry, looked up): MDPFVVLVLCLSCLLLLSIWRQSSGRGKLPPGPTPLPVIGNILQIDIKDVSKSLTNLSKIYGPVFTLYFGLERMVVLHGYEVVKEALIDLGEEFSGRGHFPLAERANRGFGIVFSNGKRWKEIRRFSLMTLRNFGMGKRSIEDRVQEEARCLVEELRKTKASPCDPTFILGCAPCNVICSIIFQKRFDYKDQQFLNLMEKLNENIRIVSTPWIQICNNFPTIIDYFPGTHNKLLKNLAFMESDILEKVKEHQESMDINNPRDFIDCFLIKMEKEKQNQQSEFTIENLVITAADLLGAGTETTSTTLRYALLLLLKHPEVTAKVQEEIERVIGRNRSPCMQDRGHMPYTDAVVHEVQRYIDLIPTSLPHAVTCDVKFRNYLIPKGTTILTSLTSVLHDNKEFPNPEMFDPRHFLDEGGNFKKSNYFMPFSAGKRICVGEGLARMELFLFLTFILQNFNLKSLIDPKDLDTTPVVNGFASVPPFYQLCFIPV
Outline: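 In 50mM KPO4, the reaction held 5nM enzyme and KM-level (10uM) Luciferin-H EGE; it ran 60 min at 37C after NADPH regeneration and a 10 min compound preincubation. Luminescence values were scaled to 57uM ketoconazole as complete inhibition.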

[5] = Viability counterscreen for agonist of constitutive androstane receptor (CAR) against the NCATS DSHEA and TCM libraries (AID 1794838); settings: HepG2 cell viability counterscreen, CAR agonist assay, co-treated with 0.75 µM CAR antagonist; series mostly up to 40 µM;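 note: HepG2 cells with CYP2B6 reporter and hCAR plus 0.75 µM PK11195 antagonist; 0% is about no effect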
Outline: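 HepG2-CYP2B6-hCAR cells (2,500/well) treated 24 h at 37C with compounds plus 0.75 uM PK11195; viability read by CellTiter-Fluor fluorescence, Ex/Em 405/540 nm.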

[6] = HepG2 viability counterscreen (readout 2: ATP content) against the NCATS DSHEA and TCM libraries (AID 1794840); settings: ATP content luminescence; series mostly up to 27.3 µM; note: 0% is about no effect
Outline: (§1)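 HepG2 cells, 1,000/well, attached ~4 h, then exposed ~24 h at 37C to substances. Protease activity read by fluorescence of 25 uM GF-AFC (Ex/Em 380/510 nm) after 30 min; ATP then by CellTiter-Glo luminescence.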

[7] = HepG2 viability counterscreen (readout 1: protease activity) against the NCATS DSHEA and TCM libraries (AID 1794841); settings: qHTS concentration series; series mostly up to 27.3 µM;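 note: cells exposed to compounds for about 24 h before the protease read; 0% is about no effect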
Outline: as §1

[8] = biological target: Cytochrome P450 3A4 (Homo sapiens) (UniProt P08684); test: qHTS for inhibitors of CYP3A4 against the NCATS DSHEA and TCM libraries (AID 1919971); settings: recombinant CYP3A4 enzyme activity, luminescence qHTS; note: potency is the fitted concentration of half-maximal effect
Sequence of Cytochrome P450 3A4 (Homo sapiens) (P08684 whole entry, looked up): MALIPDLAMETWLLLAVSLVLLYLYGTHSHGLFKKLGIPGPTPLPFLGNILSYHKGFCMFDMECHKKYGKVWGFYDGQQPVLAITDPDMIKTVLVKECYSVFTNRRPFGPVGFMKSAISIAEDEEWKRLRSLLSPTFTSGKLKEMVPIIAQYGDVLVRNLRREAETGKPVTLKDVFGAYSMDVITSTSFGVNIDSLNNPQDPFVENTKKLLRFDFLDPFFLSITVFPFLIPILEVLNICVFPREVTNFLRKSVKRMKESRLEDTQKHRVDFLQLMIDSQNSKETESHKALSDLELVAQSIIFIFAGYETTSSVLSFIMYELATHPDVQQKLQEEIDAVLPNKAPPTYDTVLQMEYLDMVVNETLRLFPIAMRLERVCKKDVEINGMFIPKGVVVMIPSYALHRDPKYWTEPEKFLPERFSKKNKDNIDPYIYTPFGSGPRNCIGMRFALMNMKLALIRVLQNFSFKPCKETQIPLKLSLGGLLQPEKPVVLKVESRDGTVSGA
Outline: (§2)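 Luminescent P450-Glo format: compounds preincubated 15 min with enzyme and luciferin substrate, reaction run 30-45 min after NADPH regeneration solution. Intraplate controls: ketoconazole for CYP3A4 and CYP2C19, sulfaphenazole for CYP2C9.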

[9] = biological target: Cytochrome P450 2D6 (Homo sapiens) (UniProt P10635); test: qHTS for inhibitors of CYP2D6 against the NCATS DSHEA and TCM libraries (AID 1919972); settings: CYP2D6 enzymatic inhibition, luminescence qHTS; series mostly up to 34.1 µM; note: potency is the fitted concentration of half-maximal effect
Sequence of Cytochrome P450 2D6 (Homo sapiens) (P10635 whole entry, looked up): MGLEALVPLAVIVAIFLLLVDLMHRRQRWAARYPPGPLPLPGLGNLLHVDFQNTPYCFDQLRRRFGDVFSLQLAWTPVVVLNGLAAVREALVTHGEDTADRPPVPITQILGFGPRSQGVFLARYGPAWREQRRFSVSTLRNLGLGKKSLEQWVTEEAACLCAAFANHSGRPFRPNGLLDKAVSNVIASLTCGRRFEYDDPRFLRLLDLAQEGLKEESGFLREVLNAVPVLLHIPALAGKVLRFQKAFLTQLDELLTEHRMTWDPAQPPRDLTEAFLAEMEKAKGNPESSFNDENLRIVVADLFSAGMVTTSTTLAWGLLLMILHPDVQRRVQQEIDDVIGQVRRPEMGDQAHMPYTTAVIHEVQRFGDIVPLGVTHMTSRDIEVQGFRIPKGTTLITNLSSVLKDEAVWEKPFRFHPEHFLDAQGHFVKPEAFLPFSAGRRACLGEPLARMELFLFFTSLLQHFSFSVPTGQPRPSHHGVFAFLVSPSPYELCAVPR
Outline: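 Luminescent P450-Glo read-out of CYP2D6 turnover of a luciferin substrate after NADPH-driven reaction of 30-45 min at room temperature. Compounds were first preincubated 15 min with enzyme at titrated concentrations; quinidine was the intraplate control.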

[10] = biological target: Cytochrome P450 2C9 (Homo sapiens) (UniProt P11712); test: qHTS for inhibitors of CYP2C9 against the NCATS DSHEA and TCM libraries (AID 1919973); settings: recombinant CYP2C9 enzyme activity, luminescence; series mostly up to 34.1 µM; note: potency is the fitted concentration of half-maximal effect
Sequence of Cytochrome P450 2C9 (Homo sapiens) (P11712 whole entry, looked up): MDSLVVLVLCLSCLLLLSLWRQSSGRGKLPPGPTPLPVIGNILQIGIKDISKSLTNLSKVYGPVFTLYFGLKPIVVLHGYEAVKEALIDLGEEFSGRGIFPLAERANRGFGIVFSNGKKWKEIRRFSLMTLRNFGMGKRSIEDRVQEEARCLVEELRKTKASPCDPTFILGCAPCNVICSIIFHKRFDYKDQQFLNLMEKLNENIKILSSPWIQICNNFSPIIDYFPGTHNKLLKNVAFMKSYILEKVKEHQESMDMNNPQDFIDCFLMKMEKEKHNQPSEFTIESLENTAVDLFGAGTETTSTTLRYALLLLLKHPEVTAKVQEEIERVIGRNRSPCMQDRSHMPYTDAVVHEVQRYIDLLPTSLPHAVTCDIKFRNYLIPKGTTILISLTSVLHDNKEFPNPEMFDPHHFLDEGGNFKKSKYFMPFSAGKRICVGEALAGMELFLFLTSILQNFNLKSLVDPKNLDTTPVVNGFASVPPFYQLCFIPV
Outline: as §2

[11] = biological target: Cytochrome P450 2C19 (Homo sapiens) (UniProt P33261); test: qHTS for inhibitors of CYP2C19 against the NCATS DSHEA and TCM libraries (AID 1919974); settings: CYP2C19 enzyme inhibition, luminescence qHTS;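 note: luminescence from luciferin released by CYP2C19 oxidation of a pro-luciferin substrate; potency is the fitted concentration of half-maximal effect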
Outline: as §2

[12] = KB-3-1 P-gp reporter qHTS against the NCATS DSHEA and TCM libraries (AID 1919975); settings: KB-3-1 parental cells, CellTiter-Glo luminescence viability, 72 h; series mostly up to 26.1 µM; note: 0% is about no effect
Outline: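 Parental KB-3-1 cells, 500 cells/well, in DMEM with 10% FBS, exposed 72 h at 37 C to compounds in concentration-response. Viability read by CellTiter-Glo luminescence after 30 min at room temperature.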

[13] = biological target: Cytochrome P450 1A2 (Homo sapiens) (UniProt P05177); test: qHTS for inhibitors of CYPIA2 against the NCATS DSHEA and TCM libraries (AID 1919976); settings: recombinant CYP1A2 enzyme activity, luminescence; note: potency is the fitted concentration of half-maximal effect
Sequence of Cytochrome P450 1A2 (Homo sapiens) (P05177 whole entry, looked up): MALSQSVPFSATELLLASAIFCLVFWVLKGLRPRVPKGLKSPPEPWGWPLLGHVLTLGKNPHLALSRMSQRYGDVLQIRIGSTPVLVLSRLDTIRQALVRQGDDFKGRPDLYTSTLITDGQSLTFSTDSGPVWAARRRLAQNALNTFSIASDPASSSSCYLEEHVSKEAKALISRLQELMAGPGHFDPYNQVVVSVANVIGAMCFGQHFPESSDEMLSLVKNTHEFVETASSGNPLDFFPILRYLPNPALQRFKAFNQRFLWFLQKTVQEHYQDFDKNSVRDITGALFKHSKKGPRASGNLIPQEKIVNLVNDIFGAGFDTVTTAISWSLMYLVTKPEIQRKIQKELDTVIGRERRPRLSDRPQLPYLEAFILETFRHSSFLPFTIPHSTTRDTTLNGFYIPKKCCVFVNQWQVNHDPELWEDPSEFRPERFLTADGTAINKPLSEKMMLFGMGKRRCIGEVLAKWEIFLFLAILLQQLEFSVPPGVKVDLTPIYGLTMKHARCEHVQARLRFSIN
Outline: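 Human CYP1A2 with pro-luciferin substrate (typically 100 mM KPO4), 15 min preincubation with compound, then 1x NADPH regeneration for 30-45 min at room temperature in the dark. Luciferin quantified by luciferase luminescence; furafylline intraplate control.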

[14] = qHTS Counterscreen for compound interference against the NCATS DSHEA and TCM libraries (AID 1919978); settings: firefly luciferase detection reagent interference, luminescence;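 note: compounds preincubated with 1 µM D-luciferin or buffer before detection reagent; % of control where 0% means no effect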
Outline: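 Firefly luciferase detection reagent was added after compounds (19.5 nM–39.8 uM final) had been incubated 15 min at room temperature with 1 uM D-luciferin or with 100 mM phosphate buffer alone. Luminescence was read after 30 min at room temperature.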

[15] = Dual reporter qHTS for agonist of Pregnane X Receptor (hPXR) against the NCATS DSHEA and TCM libraries: Fluorescence readout (AID 1920058); settings: PXR dual reporter cells; series mostly up to 40 µM; note: 0% is about no effect
Outline: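 hPXR-Luc HepG2 cells, 2000/well in charcoal-stripped serum, attached 5 h, dosed for ~24 h at 37 °C. Fluorescence read is CellTiter-Fluor viability (Ex/Em 405/540 nm); rifampicin positive, tetraoctyl ammonium bromide (92 µM) cytotoxicity controls.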

[16] = biological target: Nuclear receptor subfamily 1 group I member 2 (Homo sapiens) (UniProt O75469); test: Dual reporter qHTS for agonist of Pregnane X Receptor (hPXR) against the NCATS DSHEA and TCM libraries: Luminescence readout (AID 1920059); settings: hPXR dual reporter cells, luciferase luminescence agonist; series mostly up to 40 µM; note: 0% is about no effect
Sequence of Nuclear receptor subfamily 1 group I member 2 (Homo sapiens) (O75469 whole entry, looked up): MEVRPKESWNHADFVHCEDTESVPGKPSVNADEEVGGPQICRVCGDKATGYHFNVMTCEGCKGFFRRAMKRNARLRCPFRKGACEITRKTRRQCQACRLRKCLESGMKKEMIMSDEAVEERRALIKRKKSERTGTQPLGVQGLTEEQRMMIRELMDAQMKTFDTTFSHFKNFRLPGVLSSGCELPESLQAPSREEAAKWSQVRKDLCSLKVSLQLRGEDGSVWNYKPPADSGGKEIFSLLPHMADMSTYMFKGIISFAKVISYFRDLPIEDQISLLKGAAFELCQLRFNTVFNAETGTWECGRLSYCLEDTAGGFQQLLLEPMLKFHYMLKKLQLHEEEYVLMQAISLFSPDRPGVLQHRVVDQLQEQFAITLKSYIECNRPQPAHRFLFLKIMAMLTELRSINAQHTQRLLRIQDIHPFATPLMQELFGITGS
Outline: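 hPXR-LucHepG2 cells in phenol red-free DMEM with 5% charcoal-stripped FBS, 2000 cells/well, attached 5 h, then exposed 24 h at 37C to compounds; rifampicin as positive agonist control (2.8 nM–92 uM). Luciferase luminescence read.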

[17] = Dual reporter qHTS for antagonist of Pregnane X Receptor (hPXR) against the NCATS DSHEA and TCM libraries: Fluorescence Readout (AID 1920061); settings: PXR dual reporter cells, antagonist mode; series mostly up to 40 µM; note: 0% is about no effect
Outline: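 hPXR-Luc HepG2 cells exposed 24 h at 37 C to compounds with 2 uM rifampicin in antagonist mode; luciferase luminescence measured by ONE-Glo, with CellTiter-Fluor viability read beforehand.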

[18] = biological target: Cytochrome P450 3A4 (Homo sapiens) (UniProt P08684); test: qHTS Assay for Inhibitors and Substrates of Cytochrome P450 3A4 (AID 884); settings: recombinant CYP3A4, Luciferin-PPXE luminescence; series mostly up to 57.1 µM; note: potency is the fitted concentration of half-maximal effect; nearly all actives have a fitted effect of over 50% in size
Outline: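 20 nM human CYP3A4 with 25 uM Luciferin-PPXE (at KM) in 200 mM KPO4, preincubated 10 min with compound; NADPH regeneration started a 60 min RT reaction. Luciferin detected by luminescence, normalized to 57 uM ketoconazole as full inhibition.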

[19] = biological target: Calcium and integrin-binding protein 1 (Homo sapiens) (UniProt Q99828); test: Primary qHTS for Identification of Calcium Integrin Binding Protein 1 (CIB1) Competitor (AID 1508620); settings: CIB1-GST / FITC-alphaIIb peptide fluorescence polarization; series mostly up to 114 µM;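 note: GST tagged CIB1 binding a fluorescein labelled alphaIIb integrin peptide tracer; top concentration of the series differs between compounds; % is set by controls: 0 for no effect and ±100 for the full control effect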
Sequence of Calcium and integrin-binding protein 1 (Homo sapiens) (Q99828 whole entry, looked up): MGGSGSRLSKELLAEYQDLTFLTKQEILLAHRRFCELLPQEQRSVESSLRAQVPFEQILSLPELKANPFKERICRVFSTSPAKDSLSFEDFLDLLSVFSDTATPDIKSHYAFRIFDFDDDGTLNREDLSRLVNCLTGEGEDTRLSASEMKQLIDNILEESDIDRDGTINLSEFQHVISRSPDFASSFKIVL
Outline: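 Fluorescence polarization competition: CIB1-GST (1 uM final) preincubated with compound 15 min at room temperature, then FITC-labeled alphaIIb peptide (100 nM final) added for another 15 min. Polarization read at Ex 480/Em 540.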

What does the source list for `CC(C)=CCc1c2c(c3occ(-c4ccc(O)c(O)c4)c(=O)c3c1O)C=CC(C)(C)O2`?
Potency [1]: > 9.22 µM; activity change, negative = inhibition [2]: -1.7% [at 11.4 µM]; Potency [3]: inactive; Potency [4]: 2 µM (active)

For `O=C(OC[C@H]1O[C@@H](OC(=O)c2cc(O)c(O)c(O)c2)[C@H](OC(=O)c2cc(O)c(O)c(O)c2)[C@@H](OC(=O)c2cc(O)c(O)c(O)c2)[C@@H]1OC(=O)c1cc(O)c(O)c(O)c1)c1cc(O)c(O)c(O)c1`, which outcome [5] is on record?
Its outcome is “inactive”.

And the outcome [6]?
Its outcome is “inactive”.

And the outcome [7]?
The outcome was “inactive”.

What about the Potency [8] of the same compound?
The Potency was 7.08 µM (active).

And the Potency [9]?
Its Potency is 14.1 µM (active).

What about the Potency [10] of the same compound?
Its Potency is 6.31 µM (active).

And the Potency [11]?
The Potency was 3.98 µM (active).

What about the outcome [12] of the same compound?
Its outcome is “inactive”.

What about the Potency [13] of the same compound?
The Potency was 3.55 µM (active).

What about the max response [14] of the same compound?
Its max response is 0.413%.

And the outcome [15]?
The outcome was “inactive”.

What about the outcome [16] of the same compound?
Its outcome is “inactive”.

What about the outcome [17] of the same compound?
Its outcome is “inactive”.

With `O=C1CC(c2ccc(O)cc2)Oc2ccccc21` (centres undefined) as the compound, how does the Potency [18] read?
Its Potency is 25.1 µM (active).

With `O=C(/C=C\n1cnc(-c2cc(C(F)(F)F)cc(C(F)(F)F)c2)n1)NNc1cnccn1` as the compound, how does the Potency [19] read?
The Potency was “inactive”.
